The full data set covers some 8,800 targets. This sample favours those with a hit. About 0.5% of all pairs of compound and target were hits. A number with no mark means an inactive call.
How the values were obtained:
Experiment in all cases: log2 fold change, soluble protein after heating vs DMSO (PISA); higher = thermal stabilisation; K562 lysate, 10 uM; active = over 0.2 and 3.5 SD of the protein, either way, in both replicates (recomputed)
vemurafenib = compound: CCCS(=O)(=O)Nc1ccc(F)c(C(=O)c2c[nH]c3ncc(-c4ccc(Cl)cc4)cc23)c1F [vemurafenib]
Method in brief: (§1)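 A 30 min treatment with 10 μM compound was applied to crude K562 extract at 1 mg/mL protein in PBS pH 7.4 with 1 mM MgCl2. Heating for 3 min spanned 48°C-58°C, after which aliquots were pooled, adjusted to 0.5% NP-40 at 4°C and spun at 21,000xg for 90 min. TMTpro 16plex LC-MS/MS of the supernatant, with channel sums equalised, gave values recorded as log-two fold change in thermal stability against solvent controls, from duplicates.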

[1] = compound: CCCS(=O)(=O)Nc1ccc(F)c(C(=O)c2c[nH]c3ncc(Cl)cc23)c1F
Method in brief: as §1

barasertib = compound: CCN(CCCOc1ccc2c(Nc3cc(CC(=O)Nc4cccc(F)c4)[nH]n3)ncnc2c1)CCOP(=O)(O)O [barasertib]
Method in brief: as §1

[2] = compound: CC[C@@H]1C(=O)N(C)c2cnc(Nc3ccc(C(=O)NC4CCN(C)CC4)cc3OC)nc2N1C1CCCC1
Method in brief: as §1

volasertib = compound: CC[C@@H]1C(=O)N(C)c2cnc(Nc3ccc(C(=O)N[C@H]4CC[C@H](N5CCN(CC6CC6)CC5)CC4)cc3OC)nc2N1C(C)C [volasertib]
Method in brief: as §1

[3] = compound: CCn1c(C(=O)N(C2CC2)C2CC2)cc2c3c(ncn3C)c(Nc3cc(C)n(C)n3)nc21
Method in brief: as §1

[4] = compound: CCn1cc(-c2ccnc3[nH]c(-c4cccc(CN(C)C)c4)cc23)c(-c2ccc(NC(=O)N(C)C)cc2)n1
Method in brief: as §1

[5] = compound: CN1CCC(CNc2ccc3ncc(-c4cccc(OC(F)(F)F)c4)n3n2)CC1
Method in brief: as §1

saracatinib = compound: CN1CCN(CCOc2cc(OC3CCOCC3)c3c(Nc4c(Cl)ccc5c4OCO5)ncnc3c2)CC1 [saracatinib]
Method in brief: as §1

sotrastaurin = compound: CN1CCN(c2nc(C3=C(c4c[nH]c5ccccc45)C(=O)NC3=O)c3ccccc3n2)CC1 [sotrastaurin]
Method in brief: as §1

Chain of UniProt Q8NEB9 (Q8NEB9 whole entry, looked up): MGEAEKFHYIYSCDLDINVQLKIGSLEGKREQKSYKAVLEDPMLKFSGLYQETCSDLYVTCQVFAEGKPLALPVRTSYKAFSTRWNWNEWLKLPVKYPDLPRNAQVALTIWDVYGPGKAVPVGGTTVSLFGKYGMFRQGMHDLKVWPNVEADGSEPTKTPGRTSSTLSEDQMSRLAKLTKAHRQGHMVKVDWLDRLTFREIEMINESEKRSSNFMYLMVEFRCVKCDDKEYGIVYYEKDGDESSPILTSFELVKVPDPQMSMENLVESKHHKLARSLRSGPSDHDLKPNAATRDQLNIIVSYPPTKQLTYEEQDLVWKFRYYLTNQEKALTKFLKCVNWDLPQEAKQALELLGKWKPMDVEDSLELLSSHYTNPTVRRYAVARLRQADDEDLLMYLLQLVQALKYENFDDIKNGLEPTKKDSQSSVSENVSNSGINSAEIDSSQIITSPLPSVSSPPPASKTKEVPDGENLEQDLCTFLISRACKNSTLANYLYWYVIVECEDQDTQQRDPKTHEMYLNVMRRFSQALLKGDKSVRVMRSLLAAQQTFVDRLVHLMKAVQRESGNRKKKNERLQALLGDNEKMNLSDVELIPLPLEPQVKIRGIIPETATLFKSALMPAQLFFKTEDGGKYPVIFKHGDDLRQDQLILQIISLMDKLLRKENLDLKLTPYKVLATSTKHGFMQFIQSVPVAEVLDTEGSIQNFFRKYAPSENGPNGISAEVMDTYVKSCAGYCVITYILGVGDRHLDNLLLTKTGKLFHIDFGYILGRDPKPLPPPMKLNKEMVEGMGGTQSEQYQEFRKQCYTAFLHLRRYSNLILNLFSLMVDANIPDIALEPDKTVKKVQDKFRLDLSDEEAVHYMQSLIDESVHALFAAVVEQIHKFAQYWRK
Chain of UniProt P54278 (P54278 whole entry, looked up): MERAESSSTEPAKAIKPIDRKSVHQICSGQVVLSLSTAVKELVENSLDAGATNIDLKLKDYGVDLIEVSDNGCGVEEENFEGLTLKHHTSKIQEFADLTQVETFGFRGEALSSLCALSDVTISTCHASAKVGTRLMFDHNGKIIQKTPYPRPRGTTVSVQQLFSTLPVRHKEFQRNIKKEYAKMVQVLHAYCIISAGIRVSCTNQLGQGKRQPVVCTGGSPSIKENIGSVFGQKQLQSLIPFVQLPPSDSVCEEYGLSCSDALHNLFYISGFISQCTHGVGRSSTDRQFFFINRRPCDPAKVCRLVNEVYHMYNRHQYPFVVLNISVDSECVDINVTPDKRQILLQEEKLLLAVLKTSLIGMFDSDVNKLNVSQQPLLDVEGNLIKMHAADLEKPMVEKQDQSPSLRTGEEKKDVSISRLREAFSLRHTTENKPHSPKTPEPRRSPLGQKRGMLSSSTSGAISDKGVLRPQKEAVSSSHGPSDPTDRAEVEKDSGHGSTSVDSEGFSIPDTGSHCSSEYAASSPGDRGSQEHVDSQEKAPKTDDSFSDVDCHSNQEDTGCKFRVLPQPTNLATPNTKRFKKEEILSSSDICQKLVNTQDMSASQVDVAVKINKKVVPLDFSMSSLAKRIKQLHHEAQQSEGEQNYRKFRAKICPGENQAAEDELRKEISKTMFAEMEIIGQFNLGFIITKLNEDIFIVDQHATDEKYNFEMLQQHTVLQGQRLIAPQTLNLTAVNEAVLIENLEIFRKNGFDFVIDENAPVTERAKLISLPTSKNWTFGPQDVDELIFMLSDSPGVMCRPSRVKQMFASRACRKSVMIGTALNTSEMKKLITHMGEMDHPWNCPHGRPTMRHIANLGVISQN
Chain of UniProt Q9HAU0 (Q9HAU0 whole entry, looked up): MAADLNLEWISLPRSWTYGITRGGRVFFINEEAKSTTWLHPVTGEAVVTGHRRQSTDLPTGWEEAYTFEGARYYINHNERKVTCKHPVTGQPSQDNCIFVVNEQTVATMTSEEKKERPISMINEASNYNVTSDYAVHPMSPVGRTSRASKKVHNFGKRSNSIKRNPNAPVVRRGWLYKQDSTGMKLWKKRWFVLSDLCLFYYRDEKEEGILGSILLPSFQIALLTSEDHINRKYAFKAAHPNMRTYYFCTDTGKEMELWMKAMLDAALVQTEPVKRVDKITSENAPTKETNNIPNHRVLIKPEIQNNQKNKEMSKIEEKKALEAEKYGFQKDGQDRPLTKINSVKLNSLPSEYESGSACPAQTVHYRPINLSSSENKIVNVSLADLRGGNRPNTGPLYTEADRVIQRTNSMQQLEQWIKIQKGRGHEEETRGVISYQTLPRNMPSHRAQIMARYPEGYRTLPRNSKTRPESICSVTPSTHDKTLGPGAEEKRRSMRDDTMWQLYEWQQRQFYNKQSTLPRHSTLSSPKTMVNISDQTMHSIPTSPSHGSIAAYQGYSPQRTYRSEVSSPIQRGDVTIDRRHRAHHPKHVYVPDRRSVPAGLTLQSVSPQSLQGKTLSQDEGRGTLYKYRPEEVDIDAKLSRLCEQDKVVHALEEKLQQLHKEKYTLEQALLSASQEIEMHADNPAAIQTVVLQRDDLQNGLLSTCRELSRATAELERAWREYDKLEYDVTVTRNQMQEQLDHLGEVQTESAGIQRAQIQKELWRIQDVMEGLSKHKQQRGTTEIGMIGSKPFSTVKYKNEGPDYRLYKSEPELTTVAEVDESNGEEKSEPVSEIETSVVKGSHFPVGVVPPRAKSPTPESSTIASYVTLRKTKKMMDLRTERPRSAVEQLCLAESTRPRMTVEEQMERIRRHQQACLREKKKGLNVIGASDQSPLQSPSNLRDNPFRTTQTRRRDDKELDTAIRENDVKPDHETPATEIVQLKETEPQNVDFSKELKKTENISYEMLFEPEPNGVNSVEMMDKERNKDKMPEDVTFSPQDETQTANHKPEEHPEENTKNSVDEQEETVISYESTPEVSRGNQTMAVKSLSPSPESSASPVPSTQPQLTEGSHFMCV
Chain of UniProt P49643 (P49643 whole entry, looked up): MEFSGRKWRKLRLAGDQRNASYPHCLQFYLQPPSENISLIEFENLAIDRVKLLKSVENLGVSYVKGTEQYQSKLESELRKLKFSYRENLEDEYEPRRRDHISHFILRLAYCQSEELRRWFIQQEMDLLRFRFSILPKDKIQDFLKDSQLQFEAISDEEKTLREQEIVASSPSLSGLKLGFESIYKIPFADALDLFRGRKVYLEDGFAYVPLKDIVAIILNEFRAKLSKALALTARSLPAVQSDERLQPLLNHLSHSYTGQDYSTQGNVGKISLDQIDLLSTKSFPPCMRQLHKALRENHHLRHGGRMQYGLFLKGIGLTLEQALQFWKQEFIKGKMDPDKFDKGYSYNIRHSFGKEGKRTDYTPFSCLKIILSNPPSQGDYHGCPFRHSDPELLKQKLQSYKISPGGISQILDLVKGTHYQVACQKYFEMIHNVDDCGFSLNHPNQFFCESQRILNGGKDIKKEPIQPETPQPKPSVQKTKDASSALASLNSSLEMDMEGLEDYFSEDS
Chain of UniProt Q8N8N7 (Q8N8N7 whole entry, looked up): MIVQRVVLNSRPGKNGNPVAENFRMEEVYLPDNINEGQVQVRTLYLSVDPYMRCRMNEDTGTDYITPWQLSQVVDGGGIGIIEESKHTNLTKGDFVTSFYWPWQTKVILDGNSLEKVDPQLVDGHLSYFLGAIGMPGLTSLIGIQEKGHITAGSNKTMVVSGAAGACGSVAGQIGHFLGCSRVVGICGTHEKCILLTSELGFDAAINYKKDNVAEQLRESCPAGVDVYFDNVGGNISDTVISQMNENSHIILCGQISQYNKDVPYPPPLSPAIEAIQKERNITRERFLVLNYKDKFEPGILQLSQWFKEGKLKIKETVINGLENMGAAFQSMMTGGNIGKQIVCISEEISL
Chain of UniProt Q9Y446 (Q9Y446 whole entry, looked up): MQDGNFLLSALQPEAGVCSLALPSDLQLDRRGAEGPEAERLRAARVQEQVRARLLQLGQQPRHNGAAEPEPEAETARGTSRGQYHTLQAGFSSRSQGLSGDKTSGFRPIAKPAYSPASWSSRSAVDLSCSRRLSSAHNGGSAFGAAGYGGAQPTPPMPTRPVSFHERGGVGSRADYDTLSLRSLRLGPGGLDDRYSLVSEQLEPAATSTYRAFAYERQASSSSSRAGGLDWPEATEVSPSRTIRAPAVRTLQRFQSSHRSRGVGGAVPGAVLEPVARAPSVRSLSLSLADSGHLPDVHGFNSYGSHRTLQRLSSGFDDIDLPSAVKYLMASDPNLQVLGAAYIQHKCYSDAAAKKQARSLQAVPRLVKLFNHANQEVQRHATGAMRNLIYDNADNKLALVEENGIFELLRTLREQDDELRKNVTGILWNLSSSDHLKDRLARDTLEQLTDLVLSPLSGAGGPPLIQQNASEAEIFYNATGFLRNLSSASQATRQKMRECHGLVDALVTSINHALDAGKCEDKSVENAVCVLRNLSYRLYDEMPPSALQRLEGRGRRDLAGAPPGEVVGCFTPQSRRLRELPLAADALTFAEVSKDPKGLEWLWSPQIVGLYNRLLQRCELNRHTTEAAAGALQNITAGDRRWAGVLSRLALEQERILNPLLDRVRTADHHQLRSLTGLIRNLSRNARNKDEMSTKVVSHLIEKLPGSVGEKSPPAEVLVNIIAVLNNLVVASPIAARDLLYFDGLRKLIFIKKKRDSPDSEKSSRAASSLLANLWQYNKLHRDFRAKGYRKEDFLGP
Chain of UniProt Q96I23 (Q96I23 whole entry, looked up): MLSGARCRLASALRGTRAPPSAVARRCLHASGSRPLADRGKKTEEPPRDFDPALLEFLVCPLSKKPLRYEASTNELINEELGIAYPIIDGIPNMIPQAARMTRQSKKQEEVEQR
Chain of UniProt Q9H939 (Q9H939 whole entry, looked up): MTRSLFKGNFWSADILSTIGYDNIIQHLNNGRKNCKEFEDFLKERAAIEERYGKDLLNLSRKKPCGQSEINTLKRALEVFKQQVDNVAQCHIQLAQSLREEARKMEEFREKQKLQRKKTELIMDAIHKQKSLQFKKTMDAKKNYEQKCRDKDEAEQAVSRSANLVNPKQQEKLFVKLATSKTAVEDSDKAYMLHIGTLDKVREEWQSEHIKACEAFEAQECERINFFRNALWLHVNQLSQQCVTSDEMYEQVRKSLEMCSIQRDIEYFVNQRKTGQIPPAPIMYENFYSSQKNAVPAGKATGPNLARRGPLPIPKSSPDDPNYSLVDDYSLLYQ

Target	log2 fold change (vemurafenib)	log2 fold change [1]	log2 fold change (barasertib)	log2 fold change [2]	log2 fold change (volasertib)	log2 fold change [3]	log2 fold change [4]	log2 fold change [5]	log2 fold change (saracatinib)	log2 fold change (sotrastaurin)
PRKDC (UniProt P78527)	0.132	0.014	-0.009	-0.058	-0.062	0.063	-0.12	0.097	-0.007	0.048
PTPN6 isoform 4 (UniProt P29350)	0.02	-0.089	0.081	-0.487 (active)	0.014	0.026	-0.038	-0.024	-0.046	0.006
PRKD3 (UniProt O94806)	-0.148	-0.057	0.161	-0.25	-0.06	-0.143	-0.876 (active)	0.219	–	0.086
PHF14 (UniProt O94880)	0.079	-0.127	-0.046	0.341	0.004	-0.02	–	–	-0.047	–
PYURF (UniProt Q96I23)	-0.048	-0.003	-0.049	0.103	0.059	0.042	-0.03	-0.002	-0.013	-0.034
PSTPIP2 (UniProt Q9H939)	0.022	0.018	0.01	-0.029	-0.037	-0.007	0.063	-0.09	0.032	0
PGRMC1 (UniProt O00264)	-0.009	-0.043	0.019	0.015	0.008	0.021	-0.045	0.071	-0.017	-0.003
PIK3C3 (UniProt Q8NEB9)	0.032	0.019	-0.012	0.098	-0.025	-0.075	-0.226	0.121	0.008	0.007
PRC1 (UniProt O43663)	0.048	0.03	0.063	-0.057	-0.028	0	-0.004	-0.094	0.025	0.005
QKI (UniProt Q96PU8)	-0.006	0.024	-0.027	0.087	-0.021	0.001	-0.196	0.107	0.047	0
PMS2 (UniProt P54278)	-0.015	-0.028	0.033	-0.072	-0.147	0.101	-0.02	0.012	-0.004	0.001
PTGR2 (UniProt Q8N8N7)	-0.029	0.04	-0.022	0.056	-0.039	0.069	0.012	0.092	-0.021	0.1
POLR2B (UniProt P30876)	0.021	-0.004	0.039	-0.049	-0.074	0.01	-0.029	0.017	0.016	0.024
PICALM (UniProt Q13492)	-0.004	-0.004	0.037	0.04	0.014	0.004	0.098	-0.021	0.009	-0.061
PYCR2 (UniProt Q96C36)	0.004	-0.005	0.006	0.036	0.016	-0.001	0.099	0.012	-0.012	-0.014
PKP3 isoform 2 (UniProt Q9Y446)	-0.087	0.05	-0.01	0.061	-0.005	0.05	0.027	-0.088	-0.037	0.001
PRPF6 (UniProt O94906)	-0.019	0.004	0.039	-0.057	-0.015	0.019	0.034	-0.049	0.009	0.025
PTGS1 isoform 6 (UniProt P23219)	0.058	0.076	0.039	0.005	-0.022	-0.012	-0.279 (active)	0.134	-0.033	0.065
PLEKHA5 isoform 6 (UniProt Q9HAU0)	0.003	-0.003	0.043	-0.005	0.003	0.026	-0.117	-0.088	0.027	0.02
PPP1R12B isoform 6 (UniProt O60237)	0.08	0.036	-0.046	0.133	-0.029	-0.209	–	–	-0.047	-0.057
PWP2 (UniProt Q15269)	0.033	0.045	0.044	0.006	-0.013	0.018	0.015	-0.038	0.015	0.052
PUF60 isoform 2 (UniProt Q9UHX1)	-0.126	0.101	-0.057	0.047	0.021	-0.062	1.25 (active)	-0.115	–	-0.043
PRKCA (UniProt P17252)	0.019	-0.016	0.051	-0.186	-0.054	0.004	0.101	-0.207	-0.046	0.924 (active)
PI4KB (UniProt Q9UBF8)	0.222 (active)	0.011	-0.051	0.049	-0.026	-0.016	-0.038	0.134	-0.006	0.012
POC5 (UniProt Q8NA72)	-0.062	-0.049	0.014	0.17	0	-0.045	0.021	-0.011	-0.087	-0.046
POLD3 (UniProt Q15054)	0.003	-0.005	0.004	-0.014	-0.045	-0.013	0.009	-0.03	0.028	-0.01
PCYT1B (UniProt Q9Y5K3)	0.013	0.011	0.012	0.046	0.017	0.008	-0.094	0.063	0.012	-0.002
PRIM2 (UniProt P49643)	0.025	0.04	-0.005	-0.034	-0.048	0.019	-0.027	-0.046	-0.03	0.02
PGLS (UniProt O95336)	-0.033	-0.027	0.067	-0.055	0.027	0.036	0.051	-0.114	0.039	0.006
PPP3CA isoform 2 (UniProt Q08209)	-0.008	-0.037	0.025	0.046	-0.005	0.032	0.115	-0.182	0	-0.005
